Laboratory results from PubChem BioAssay (NCATS).
Results filed as inconclusive are left out. A number with no mark means an inactive call. Activity calls are given as the source filed them. Calls follow the shape of the dose curve; as a rule, active = well fitted inhibition curve with a large enough effect; inconclusive = small, poorly fitted or top-dose-only effect; inactive = flat fitted curve, though single readings scatter.

Assay: P-glycoprotein substrates identified in KB-8-5-11 adenocarcinoma cell line, qHTS therapeutic library screen (AID 1346987); also: nearly all actives have a fitted effect of over 65% in size
Conditions: KB-8-5-11 (P-gp overexpressing) viability, CellTiter-Glo, 72 h; series mostly up to 44.5 µM; activity change, negative = cytotoxicity: at the top concentration
How it was run: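 Human cervical adenocarcinoma KB-8-5-11 cells, selected in colchicine to over-express P-gp and assayed without it, were exposed for 72 h to titrated compounds. An ATP-based luminescent viability signal gave AC50.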
% is scaled to controls: 0 for no effect and ±100 for the full control effect.

| SMILES | outcome | activity change, negative = cytotoxicity |
| --- | --- | --- |
| C[C@@H](OC(=O)/C=C/c1ccc(O)cc1)C1=C[C@]2(C=C[C@@H]3C(C(=O)O)=CO[C@@H](O[C@@H]4O[C@H](CO[C@@H]5O[C@H](CO)[C@@H](O)[C@H](O)[C@H]5O)[C@@H](O)[C@H](O)[C@H]4O)[C@@H]32)OC1=O | inactive [at 17.3 µM] |  |
| COc1ccccc1CC(C(=O)O)N(C)C(=O)c1ccccc1 (stereo unspecified) |  | 7.3% |
| CC1=CC(=O)C2C(C)(C)CCCC2(C)C12CCC1(COC(=O)C1)O2 (stereo unspecified) |  | 2.44% |
| O=C(c1ccc(F)cc1)C1CCN(CCn2c(=O)nc3n(c2=O)CCCC3)CC1 |  | -1.96% |
| COc1ccc2cc(OCC3(C(=O)O)CN(C(=O)c4ccc(F)cc4)C3)ccc2c1 | inactive |  |
| COc1cc(CC(COC2OC(CO)C(O)C(O)C2O)c2cc(/C=C/CO)cc(OC)c2O)ccc1O (stereo unspecified) |  | 9.07% [at 17.3 µM] |
| CC(=O)OC[C@@]12[C@H](O)C[C@]3(C)C(=CCC4[C@@]5(C)CC[C@H](O[C@@H]6O[C@H](C(=O)O)[C@@H](O[C@@H]7O[C@H](CO)[C@@H](O)[C@H](O)[C@H]7O)[C@H](O)[C@H]6O[C@@H]6O[C@H](CO)[C@@H](O)[C@H](O)[C@H]6O)[C@](C)(CO)C5CC[C@]43C)[C@@H]1CC(C)(C)[C@@H](OC(C)=O)[C@@H]2O (stereo partly specified) |  | 4.33% [at 9.29 µM] |
| C[C@@H]1O[C@@H](O[C@H]2[C@H](O[C@H]3CC[C@@]4(C)C(CC[C@]5(C)C4CC=C4C6CC(C)(C)CC[C@]6(C(=O)O[C@@H]6O[C@H](CO[C@@H]7O[C@H](CO)[C@@H](O[C@@H]8O[C@@H](C)[C@H](O)[C@@H](O)[C@H]8O)[C@H](O)[C@H]7O)[C@@H](O)[C@H](O)[C@H]6O)CC[C@]45C)[C@]3(C)CO)OC[C@H](O)[C@@H]2O)[C@H](O)[C@H](O)[C@H]1O (stereo partly specified) | inactive [at 9.29 µM] |  |
| CCc1cc2c(=O)c(-c3nc4ccccc4s3)coc2c(CN2CCCCC2)c1O |  | -4.09% [at 17.3 µM] |
| CC(O)C(O)/C=C/C=C/C(=O)O[C@@H]1C=C2COC(=O)[C@]2(O)[C@@]2(C)CCCC(C)(C)C12 (stereo partly specified) |  | 2.92% [at 17.3 µM] |
| Oc1ccc([C@H]2COc3cc(O)ccc3C2)cc1 | inactive |  |
| C/C=C1\[C@H](O[C@@H]2O[C@H](CO)[C@@H](O)[C@H](O)[C@H]2O)OC=C(C(=O)OC)[C@H]1CC(=O)OC | inactive [at 17.3 µM] |  |
| CCOC(=O)c1ccc(N(C)c2csc(-c3ccccc3)n2)cc1 | inactive |  |
| CC(=O)OCC(=O)O[C@@H]1[C@H]2[C@@H](OC(=O)c3ccccc3)[C@@H](C)C[C@]2(O)[C@H](OC(C)=O)C2(C)[C@H]3CC(C)(C)C(=O)[C@@H]3CC1(OC(C)=O)[C@@H]2OC(C)=O (stereo partly specified) |  | -14.7% [at 17.3 µM] |
| CC(C)(O)c1ccc2c(c1)C(O)CC1C(C)(C(=O)O)CCCC21C (stereo unspecified) |  | 4.29% |
| CC[C@H]1OC(=O)[C@H](C)[C@@H](OC2C[C@@](C)(OC)[C@@H](O)[C@H](C)O2)[C@H](C)[C@@H](OC2O[C@H](C)C[C@H](NC)[C@H]2O)[C@](C)(O)C[C@@H](C)CN(C)[C@H](C)[C@@H](O)[C@]1(C)O (stereo partly specified) |  | 2.19% |
| COc1cc(C[C@H]2COC(=O)[C@@H]2Cc2ccc(O)c(OC)c2)ccc1O | inactive |  |
| COc1ccc(C2=CC(=O)OC2Cc2ccc(O)cc2)c(O)c1 (stereo unspecified) |  | 0.278% |
| OC[C@H]1O[C@@H](Oc2cc(O)cc(-c3cc4ccc(O)cc4o3)c2)[C@H](O)[C@@H](O)[C@@H]1O | inactive [at 17.3 µM] |  |
| CCn1nnnc1NCc1ccc(C(C)C)cc1 | inactive |  |
| COCCCNCC1COc2ccccc2O1 (stereo unspecified) | inactive |  |
| C=C[C@@]1(C)CC(=O)C2[C@](C)(O1)[C@@H](OC(C)=O)[C@@H](O)[C@H]1C(C)(C)CCC[C@]21C (stereo partly specified) |  | 9.24% [at 9.29 µM] |
| CC(=O)O[C@H]1[C@H](C)[C@@H](O)[C@H]2[C@@H]1C=C(C(=O)O)[C@H]1C[C@@H]3[C@H]([C@H]21)[C@H]1C(=O)O[C@@H]2CC[C@@]3(C)O[C@]1(O)[C@@H]2C |  | 8.35% [at 17.3 µM] |
| CC(C)CC(=O)OC[C@H]1O[C@@](COC(=O)CC(C)C)(O[C@H]2O[C@H](CO)[C@@H](O)[C@H](O)[C@H]2OC(=O)CC(C)C)[C@@H](OC(=O)CC(C)C)[C@@H]1O | inactive [at 17.3 µM] |  |
| Cc1nn(C)c(COc2ccc(N3CCN(S(=O)(=O)N(C)C)CC3)cc2)c1-c1cccc2c(CCCOc3cccc4ccccc34)c(C(=O)O)n(CCN3CCOCC3)c12 | inactive |  |
| COc1cc(C2OCC3C(c4ccc(OC5OC(CO)C(O)C(O)C5O)c(OC)c4)OCC23)ccc1O (stereo unspecified) |  | 8.63% [at 17.3 µM] |
